ST2 inh: IL1RL1 inhibition; AlphaLISA ST2-Fc/biotin-IL-33 interaction, 1 h; inhibition, % for hits at 17 µM; actives 2.3% (n = 78,000); AID 1259354; in the data active means inhibition above about 30%
Target sequence (Q01638 whole entry, looked up): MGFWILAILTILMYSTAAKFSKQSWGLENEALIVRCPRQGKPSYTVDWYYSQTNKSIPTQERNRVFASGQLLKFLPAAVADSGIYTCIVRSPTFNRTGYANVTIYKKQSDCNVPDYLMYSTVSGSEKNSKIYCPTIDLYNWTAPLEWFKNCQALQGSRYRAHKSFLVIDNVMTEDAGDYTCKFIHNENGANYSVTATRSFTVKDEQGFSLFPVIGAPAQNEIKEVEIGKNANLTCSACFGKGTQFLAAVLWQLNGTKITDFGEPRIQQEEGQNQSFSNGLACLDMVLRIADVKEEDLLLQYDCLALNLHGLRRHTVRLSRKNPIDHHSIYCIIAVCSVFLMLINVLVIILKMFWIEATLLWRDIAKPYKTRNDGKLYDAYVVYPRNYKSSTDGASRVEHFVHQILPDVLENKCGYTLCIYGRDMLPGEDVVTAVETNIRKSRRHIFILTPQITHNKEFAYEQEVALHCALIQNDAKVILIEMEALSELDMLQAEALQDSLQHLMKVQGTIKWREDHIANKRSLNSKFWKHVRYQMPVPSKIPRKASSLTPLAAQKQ
* hit, by the source's call; i = inactive; ! = a repeat was not active. This excerpt belongs to a sample that is enriched for hits.

SMILES	ST2 inh
CCOc1ccc(NC2=CC(=NS(=O)(=O)c3ccc(OC)cc3)c3ccccc3C2=O)cc1	94.0%*
COc1cc(OC)c(OC)cc1CN1CCN(c2ccccn2)CC1	i
O=C(C1CCCC1)N1CCN(c2ccc([N+](=O)[O-])cc2)CC1	i
Cc1ccc(CN2CC[C@H](c3nnc(-c4cccnc4)o3)C2)cc1	i
Cc1c(C(=O)O)cccc1-c1ccc(/C=C/[N+](=O)[O-])o1	61.0%*
Cc1cc(N(C)C)nc(Nc2ccc(NC(=O)CCC3CCCC3)cc2)n1	i
COc1cc(OC)cc(C(=O)Nc2nc(-c3ccccn3)cs2)c1	i
CN1CCN(C(=O)c2ccc3c(=O)n(CCc4ccccc4)c(=O)[nH]c3c2)CC1	i
COc1ccc(-c2c(C#N)c(N)nc(OC)c2C#N)c(OC)c1	i
O=C(c1cnc(CN2CCCC2)s1)N1CCCC(Nc2ccccc2)C1 (stereo unspecified)	i
CC(C)(C)NC(=O)C1CCCN1S(=O)(=O)c1cccc2nsnc12 (stereo unspecified)	i
c1ccc(CNc2nc(NC3CCCCC3)nc(N3CCOCC3)n2)cc1	i
COc1cc(-c2ncnn2-c2ccc(F)c([N+](=O)[O-])c2)ccc1OCc1ccccc1	i
Cc1ccc(S(=O)(=O)N=C2C=CC(=O)c3ccccc32)c(C)c1	61.0%*
Cc1ccc(NC(=O)CCC(=O)O)c(C)c1	i
COc1ccc(/C=c2\sc3nc4ccccc4n3c2=O)cc1O	50.0%*
CCSc1nc2c(c(=O)[nH]1)C(c1cccc(O)c1)C1=C(CCCC1=O)N2 (stereo unspecified)	i
Oc1ccccc1-c1nc2ccccc2[nH]1	i
Cn1ccc2ccc(CN3CCN(c4ncnc5ccccc45)CC3)cc21	i
Cc1ccc(-c2noc([C@@H]3Cc4nc[nH]c4CN3C(=O)CC(C)(C)C)n2)cc1	i
COc1ccc(OCCCN2CCCCCC2)cc1	43.0%*
COc1ccc(OC)c(Nc2nc(-c3sc(N)nc3C)cs2)c1	36.0%*
Cc1ccc(NC(=O)CC(C)C)c([N+](=O)[O-])c1	i
Cc1cc(Oc2ccccc2F)c(F)cc1[N+](=O)[O-]	31.0%*
CCS(=O)(=O)Nc1ccc(C(=O)N2CCC(COC)C2)cc1 (stereo unspecified)	i
SMILES	ST2 inh
Cc1ccc(S(=O)(=O)N2CCN(S(C)(=O)=O)C2c2ccccc2)cc1 (stereo unspecified)	i
N#C/C(=C\c1ccc(-c2cc([N+](=O)[O-])ccc2Cl)o1)c1[nH]nc(N)c1C#N	45.0%*
O[C@H]1[C@H](NCc2ccc(-c3ccccc3)cc2)[C@H]2CO[C@H](O2)[C@@H]1Oc1ccccc1	i
CC(Oc1cccc(-n2ccnc2-c2ccccn2)c1)C(=O)O (stereo unspecified)	i
COc1ccc(-c2cc(C[C@H]3CNCC[C@H]3CC(=O)N3CCN(C(C)=O)CC3)no2)cc1	i
Cc1ccc(C(C)(C)C)c(OCCNCCN)c1	i
O=C(Nc1ccc([N+](=O)[O-])cc1Cl)c1cc(I)ccc1Cl	31.0%*
CCN(CC)Cc1cc(C(=O)N2CC[C@H](CO)[C@H](O)C2)c(C)o1	i
CC(C)N=C(NS(=O)(=O)c1cccs1)c1ccccc1	i
O=C(Nc1ccc(N2CCCC2)cc1)c1ccccc1F	68.0%*
COc1ccc(-c2csc(/C(C#N)=C\Nc3cccc(C(F)(F)F)c3)n2)cc1OC	i
O=c1oc2cc([N+](=O)[O-])ccc2nc1C=C(O)c1ccco1	i
COc1cccc(OC)c1C(=O)Nc1ccc([N+](=O)[O-])cc1	i
Cc1[nH]n(-c2ccccc2)c(=O)c1C=Nc1c(C)[nH]n(-c2ccccc2)c1=O	i
CCN(CC)Cc1cnc2c(C(=O)N3CCS(=O)(=O)CC3)cnn2c1	i
COc1ccccc1C1CC(c2ccc(Br)cc2)=NN1S(=O)(=O)c1ccccc1 (stereo unspecified)	i
O=C1C=CC(=NS(=O)(=O)c2ccc(Cl)cc2)c2ccccc21	60.0%*
COc1cc(/C=C2\C(=O)Nc3ccc(Br)cc32)cc(OC)c1O	i
Cc1ccc(C(NC(=O)CN2C(=O)c3ccccc3C2=O)c2ccccc2)cc1 (stereo unspecified)	i
CCCn1ncc(C(=O)N2CCCC(Cc3ccc(C(=O)O)cc3)C2)c1C (stereo unspecified)	i
CC(c1ccc(-c2cccc(-n3cnnc3)c2)cc1)N1CCOCC1 (stereo unspecified)	i
COCc1cc(C)nc(SCc2ccccc2Cl)c1C#N	i
CC(C)C1c2[nH]c3ccccc3c2CCN1C(=O)CSc1ccc2nnc(-c3cccnc3)n2n1 (stereo unspecified)	i
Nc1ccnn1-c1ccccc1	i
CC1CCc2cc(F)ccc2N1C(=O)c1ccc([N+](=O)[O-])cc1 (stereo unspecified)	i
SMILES	ST2 inh
CCOc1ccccc1N1CCN(C2CC(=O)N(c3ccccc3)C2=O)CC1 (stereo unspecified)	i
C[C@H]1[C@@H]2[C@@H](O)C([C@H](C)C(=O)N(C)Cc3ccccc3)CC[C@@]2(C)CC[C@@H]1NC(=O)c1ccc(C#N)cc1 (stereo partly specified)	i
CCOc1ccc(/C=C2\N=C(c3ccc([N+](=O)[O-])cc3)OC2=O)cc1	i
CC1CCCC(C)N1C(=O)c1ccc(F)cc1 (stereo unspecified)	i
CCN(C(=O)c1cc2cc3ccc(OC)cc3nc2s1)c1cc(OC)ccc1OC	31.0%*
Cc1ccc(NC2=C(NCCO)C(=O)c3ccccc3C2=O)cc1	51.0%*
CCOc1ccc(N2C(=O)CC(N3CCN(c4ccc(F)cc4)CC3)C2=O)cc1 (stereo unspecified)	i
COc1ccc(/C=C2/C(C)=C(C#N)c3nc(N)c(C#N)c(C)c32)c(OC)c1	43.0%*
CCCOc1ccccc1C1CC(=O)C2=C(C1)Nc1ccccc1NC2c1ccc(OC)cc1 (stereo unspecified)	i
COc1ccc(-c2nccn2CCc2ccccn2)c(OC)c1	i
COc1ccc(C(=O)N2CCN(c3ccc([N+](=O)[O-])cc3)CC2)cc1OC	i
O=C(O)COCC(F)(F)C(F)F	i
COc1cccc(C(=O)Nc2cccc(C)c2)c1	i
COCCC(=O)NC1CCCN(CCc2ccccc2)C1 (stereo unspecified)	i
COc1cc(CC(=O)O)c([N+](=O)[O-])cc1OC	i
Cc1ccc2nsnc2c1NC(=O)COc1ccccc1[N+](=O)[O-]	32.0%*
O=C(COc1ccc2ccccc2c1)Nc1nc2ccccc2s1	i
Cc1ccc(S(=O)(=O)N2CCN(S(=O)(=O)c3ccc(C)c([N+](=O)[O-])c3)C2)cc1	i
Cc1cc(C)c(S(N)(=O)=O)c(C)c1	i
Cc1ccn2c(Nc3ccccc3)c(-c3ccc(C)o3)nc2c1	i
CCCc1cc(NCCCCO)n2c(nc3ccccc32)c1C#N	i
CC(=O)NC(c1ccc(Cl)cc1Cl)c1ccc2cccnc2c1O (stereo unspecified)	i
CSc1ccccc1C(=O)Nc1ccc(S(=O)(=O)N2CCOCC2)cc1	i
Cc1ccccc1NC1=CC(=O)CC(C)(C)C1	i
Cc1ccc(Nc2cc(C)nc(N3CCN(S(=O)(=O)c4ccc(C)cc4)CC3)n2)cc1	i
SMILES	ST2 inh
CC(=O)N1c2ccc(N=Cc3cc(Br)cc(Br)c3O)cc2CC1C (stereo unspecified)	i
CC(C1CC1)N(C(=O)c1ccc(N)cc1)c1ccccc1 (stereo unspecified)	i
CCOc1ccc2c3c(c(=O)oc2c1)CCC3	i
COc1ccc(CNC(=O)[C@@H]2Cc3nc[nH]c3CN2C)cc1	i
Cc1ccccc1C1=N/C(=C\c2ccco2)C(=O)O1	44.0%*
CCOc1ccc(NC(=O)c2ccc(Cl)cc2)cc1	i
